Counter-ions that a name gives are not always drawn.
Experiments:
Conditions in all cases: incubation time: 27 h, anaerobic, 37 °C;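 for the amine columns active = adjusted P below 0.05 in both replicates with a change the same way and a mean fold change under 0.8 or over 1.25; inactive = the rest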
[1] = system: Clostridium sporogenes DSM 1664; assay: growth (OD595) fold change vs plate DMSO controls (fold change (ratio)); higher = more growth
How it was run: (§1)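 Anaerobic mGAM cultures in 96-well plates were grown for 27 h at 37 °C, and absorbance was then read at 595 nm. After blank and compound background correction with 20 µM compound solutions in water, a calibration factor of 5 gave OD. Growth is the fold change relative to the median of each plate's DMSO controls. Values are means of 2 biological replicates, with fold changes above 1.5 set to NA.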

Escherichia coli IAI1 [2] = assay: as above
How it was run: as §1

[3] = system: Klebsiella aerogenes DSM 30053; assay: as above
How it was run: as §1

[4] = system: Ruminococcus gnavus DSM 108212; assay: as above
How it was run: as §1

[5] = system: Klebsiella aerogenes DSM 30053; assay: fold change of Histamine concentration vs plate DMSO controls (fold change (ratio)); higher = more amine produced, active = hit call of the paper (significant change in both replicates, either direction)
How it was run: (§2)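 Each value is the fold change relative to DMSO-only wells on the same plate. Four gut bacterial strains were grown anaerobically in mGAM at 37 °C for 27 h in 80 µL wells, starting at OD 0.1 before a 1:1 dilution, with compounds at 20 µM final (sweeteners 50 µM). Whole cultures were extracted with cold acetonitrile/methanol containing 0.1% formic acid, centrifuged, and amines were quantified by LC–triple-quadrupole MS (dynamic MRM) against external calibration curves with within-batch drift correction. Values are means of 2 biological replicates.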

[6] = system: Clostridium sporogenes DSM 1664; assay: fold change of Tryptamine concentration vs plate DMSO controls (fold change (ratio)); higher = more amine produced, active = hit call of the paper (significant change in both replicates, either direction)
How it was run: as §2

[7] = system: Ruminococcus gnavus DSM 108212; assay: as above
How it was run: as §2

Escherichia coli IAI1 [8] = assay: fold change of Putrescine concentration vs plate DMSO controls (fold change (ratio)); higher = more amine produced, active = hit call of the paper (significant change in both replicates, either direction)
How it was run: as §2

[9] = system: Klebsiella aerogenes DSM 30053; assay: as above
How it was run: as §2

Escherichia coli IAI1 [10] = assay: fold change of Cadaverine concentration vs plate DMSO controls (fold change (ratio)); higher = more amine produced, active = hit call of the paper (significant change in both replicates, either direction)
How it was run: as §2

[11] = system: Klebsiella aerogenes DSM 30053; assay: as above
How it was run: as §2

[12] = system: Ruminococcus gnavus DSM 108212; assay: fold change of 2-Phenylethylamine concentration vs plate DMSO controls (fold change (ratio)); higher = more amine produced, active = hit call of the paper (significant change in both replicates, either direction)
How it was run: as §2

Structure (SMILES) | growth [1] | growth (Escherichia coli IAI1 [2]) | growth [3] | growth [4] | fold change of Histamine concentration [5] | fold change of Tryptamine concentration [6] | fold change of Tryptamine concentration [7] | fold change of Putrescine concentration (Escherichia coli IAI1 [8]) | fold change of Putrescine concentration [9] | fold change of Cadaverine concentration (Escherichia coli IAI1 [10]) | fold change of Cadaverine concentration [11] | fold change of 2-Phenylethylamine concentration [12]
CCN1/C(=C/C=C/C=C/c2sc3ccccc3[n+]2CC)Sc2ccccc21 [Dithiazanine iodide] (20 µM) | 0.625 | 0.879 | 0.837 | 1.24 | 0.924 (inactive) | 0.849 (inactive) | 0.749 (active) | 1.05 (inactive) | 1.01 (inactive) | 1.07 (inactive) | 0.995 (inactive) | 0.699 (active)
O=C1NS(=O)(=O)c2ccccc21 [Saccharin] (50 µM) | 0.975 | 1.02 | 0.976 | 1.11 | 1.01 (inactive) | 1.02 (inactive) | 1 (inactive) | 1.05 (inactive) | 1.01 (inactive) | 1.06 (inactive) | 0.996 (inactive) | 1.02 (inactive)
Cc1cnc(C(=O)NCCc2ccc(S(=O)(=O)NC(=O)NC3CCCCC3)cc2)cn1 [Glipizide] (20 µM) | 1.11 | 0.966 | 1.04 | 1.08 | 0.94 (inactive) | 1.01 (inactive) | 0.99 (inactive) | 0.989 (inactive) | 0.998 (inactive) | 0.973 (inactive) | 1 (inactive) | 1.03 (inactive)
O=C(CO)[C@@H](O)[C@@H](O)[C@H](O)CO [D-Tagatose] (50 µM) | 0.957 | 1.01 | 1.03 | 0.984 | 0.943 (inactive) | 0.991 (inactive) | 0.995 (inactive) | 1.03 (inactive) | 1.02 (inactive) | 1.07 (inactive) | 1.03 (inactive) | 0.992 (inactive)
COc1ccc([C@@H]2Sc3ccccc3N(CCN(C)C)C(=O)[C@@H]2OC(C)=O)cc1 [Diltiazem hydrochloride] (20 µM) | 1.13 | 1.02 | 0.994 | 1.01 | 1.07 (inactive) | 1.03 (inactive) | 1.01 (inactive) | 0.982 (inactive) | 1.02 (inactive) | 0.985 (inactive) | 0.993 (inactive) | 0.971 (inactive)
CC(=O)Nc1c(I)c(C(=O)N[C@H]2C(O)O[C@H](CO)[C@@H](O)[C@@H]2O)c(I)c(N(C)C(C)=O)c1I (some centres undefined) [Metrizamide] (20 µM) | 1.03 | 1.22 | 1.04 | 0.799 | 0.994 (inactive) | 1.05 (inactive) | 1.06 (inactive) | 1.22 (inactive) | 0.994 (inactive) | 0.971 (inactive) | 1 (inactive) | 1.08 (inactive)
OC[C@@H](O)[C@@H](O[C@@H]1O[C@H](CO)[C@H](O)[C@H](O)[C@H]1O)[C@H](O)[C@@H](O)CO [Lactitol] (50 µM) | 1.13 | 0.949 | 1.01 | 0.988 | 0.988 (inactive) | 0.997 (inactive) | 0.891 (inactive) | 0.938 (inactive) | 1.02 (inactive) | 0.997 (inactive) | 0.998 (inactive) | 0.858 (inactive)
CCC(=O)OCC(=O)[C@@]1(OC(=O)CC)[C@H](C)C[C@H]2[C@H]3[C@H]([C@@H](O)C[C@@]21C)[C@@]1(C)C=CC(=O)C=C1C[C@H]3Cl [Alclometasone dipropionate] (20 µM) | 1.15 | 1.07 | 1.01 | 0.881 | 1.04 (inactive) | 1 (inactive) | 0.947 (inactive) | 1.03 (inactive) | 1.02 (inactive) | 0.986 (inactive) | 0.997 (inactive) | 0.97 (inactive)
CC(C)(Oc1ccc(Cl)cc1)C(=O)O [Clofibric acid] (20 µM) | 1.11 | 0.983 | 1.02 | 0.96 | 1.12 (inactive) | 0.982 (inactive) | 1 (inactive) | 0.957 (inactive) | 1.02 (inactive) | 1 (inactive) | 0.982 (inactive) | 1 (inactive)
O=C1NCCN1c1ncc([N+](=O)[O-])s1 [Niridazole] (20 µM) | 0.0129 | 1.09 | 0.756 | 0.0406 | 1.11 (inactive) | 0.0363 (active) | 0.0455 (active) | 1.44 (inactive) | 1.03 (inactive) | 1.97 (active) | 1.02 (inactive) | 0.0533 (active)
NC(=O)OCC(COC(N)=O)c1ccccc1 [Felbamate] (20 µM) | 1.07 | 0.986 | 0.988 | 0.902 | 0.989 (inactive) | 1.02 (inactive) | 1.05 (inactive) | 1 (inactive) | 0.993 (inactive) | 1.05 (inactive) | 0.985 (inactive) | 1.07 (inactive)
CO/N=C(\C(=O)N[C@@H]1C(=O)N2C(C(=O)O)=C(COC(C)=O)CS[C@H]12)c1csc(N)n1 [Cefotaxime sodium salt] (20 µM) | 0.00126 | 0.00374 | 0.601 | 0.2 | 0.733 (inactive) | 0.0286 (active) | 0.0769 (active) | 0.143 (active) | 0.729 (inactive) | 0.574 (active) | 1.02 (inactive) | 0.055 (active)
CC1CC(OC(=O)c2ccccc2O)CC(C)(C)C1 (centres undefined) [Homosalate] (20 µM) | 1.2 | 0.987 | 0.984 | 1.1 | 1.04 (inactive) | 0.994 (inactive) | 0.952 (inactive) | 1.23 (inactive) | 1 (inactive) | 1 (inactive) | 0.986 (inactive) | 0.922 (inactive)
Cc1cn([C@H]2C[C@H](N=[N+]=[N-])[C@@H](CO)O2)c(=O)[nH]c1=O [Zidovudine] (20 µM) | 0.921 | 0.825 | 0.946 | 1.45 | 1.12 (inactive) | 1.04 (inactive) | 1.02 (inactive) | 0.549 (inactive) | 1.07 (inactive) | 1.79 (inactive) | 0.981 (inactive) | 1.11 (inactive)
CCCC(=O)OCOC(=O)C1=C(C)NC(C)=C(C(=O)OC)C1c1cccc(Cl)c1Cl (centres undefined) [Clevidipine] (20 µM) | 0.828 | 1.03 | 1.01 | 1.22 | 1.01 (inactive) | 0.829 (inactive) | 0.902 (inactive) | 1.04 (inactive) | 1.01 (inactive) | 0.985 (inactive) | 0.998 (inactive) | 0.928 (inactive)
Clc1cccc(Cl)c1NC1=NCCN1 [Clonidine hydrochloride] (20 µM) | 0.856 | 0.984 | 0.989 | 0.99 | 1.04 (inactive) | 0.953 (inactive) | 1.09 (inactive) | 0.995 (inactive) | 1.01 (inactive) | 0.996 (inactive) | 0.992 (inactive) | 1.08 (inactive)
CCC(=O)O[C@@H](O[P@](=O)(CCCCc1ccccc1)CC(=O)N1C[C@H](C2CCCCC2)C[C@H]1C(=O)O)C(C)C [Fosinopril] (20 µM) | 1.01 | 1.09 | 1.05 | 1.08 | 1.06 (inactive) | 0.979 (inactive) | 1.05 (inactive) | 1.3 (inactive) | 1.01 (inactive) | 0.939 (inactive) | 1 (inactive) | 1.08 (inactive)
CC(C)c1nc(CN(C)C(=O)N[C@H](C(=O)N[C@@H](Cc2ccccc2)C[C@H](O)[C@H](Cc2ccccc2)NC(=O)OCc2cncs2)C(C)C)cs1 [Ritonavir] (20 µM) | 1.01 | 0.962 | 0.987 | 0.983 | 1.08 (inactive) | 0.822 (inactive) | 0.942 (inactive) | 0.943 (inactive) | 1.01 (inactive) | 0.99 (inactive) | 0.985 (inactive) | 0.939 (inactive)
OCCN(CCO)c1nc(N2CCCCC2)c2nc(N(CCO)CCO)nc(N3CCCCC3)c2n1 [Dipyridamole] (20 µM) | 0.986 | 1.03 | 0.521 | 0.969 | 0.47 (inactive) | 0.971 (inactive) | 1 (inactive) | 1.03 (inactive) | 0.51 (inactive) | 1 (inactive) | 0.5 (inactive) | 0.994 (inactive)
Clc1ccc(Cn2c(CN3CCCC3)nc3ccccc32)cc1 [Clemizole hydrochloride] (20 µM) | 1.15 | 1.01 | 1.05 | 0.643 | 0.939 (inactive) | 1.11 (inactive) | 0.858 (inactive) | 0.882 (inactive) | 0.958 (inactive) | 1.41 (active) | 1.01 (inactive) | 0.968 (inactive)
CCCSc1nc(N[C@@H]2C[C@H]2c2ccc(F)c(F)c2)c2nnn([C@@H]3C[C@H](OCCO)[C@@H](O)[C@H]3O)c2n1 [Ticagrelor] (20 µM) | 1.15 | 0.999 | 1.02 | 1.03 | 0.977 (inactive) | 0.88 (inactive) | 0.748 (active) | 1.04 (inactive) | 1.04 (inactive) | 1.07 (inactive) | 1.01 (inactive) | 0.802 (inactive)
O=C(O)CCC(=O)Nc1ccc(S(=O)(=O)Nc2nccs2)cc1 [Succinylsulfathiazole] (20 µM) | 1.03 | 1.11 | 1.2 | 1.13 | 0.965 (inactive) | 0.988 (inactive) | 1.02 (inactive) | 1.04 (inactive) | 0.997 (inactive) | 0.991 (inactive) | 1.01 (inactive) | 1.02 (inactive)

— the supplement of paper PMC12494721
